# Publication PMC12136788
# Numbering of substitutions follows the chain as printed. In all, about 24,000 sequences were measured (“enrichment r”: median about 0.99, highest 2% from about 3.7 on). The full list was thinned out, with the highest values kept by preference.
# T1: UNK ZnF1-3 (human, UniProt Q9C0B0 31-174)
# T1 sequence: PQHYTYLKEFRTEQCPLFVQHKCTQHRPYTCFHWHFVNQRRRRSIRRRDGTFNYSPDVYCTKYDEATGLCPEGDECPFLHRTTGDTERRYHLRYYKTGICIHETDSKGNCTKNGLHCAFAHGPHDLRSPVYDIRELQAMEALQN
# B1: chr6:40197388:40197389:+_ENSMUSG00000057716_ENSMUST00000061740|mus_mus|mus_mus_mus_hu_False|68_108 (ssRNA)
# RNA: GGGAGUUCUACAGUCCGACGAUCGAGUUGUCAGUUUGGAUUUAUUCCACCUCUGUUUGGGUGCUAGUAAGAUAGAUUGUUAUUUUGGGAUUCAUGGCCUUGAAUAUCAAGAGGGAAAGGAAGAGGAUGGAAAGAGUCAAGAGUCAACAGAGGAUUGAGCAUCA
# B2: 33360611_33360731_3434_3pUTR_ENSMUSG00000024378_ENSMUST00000025236|mouse|control|control (ssRNA)
# RNA: GGGAGUUCUACAGUCCGACGAUCCUAUGGACUGCUAUAAGCCCUUCCCCCAGCCCCAGGUACUUUUGCAAGAGCAGAGAACGCUCUUUCACUACCAUCACCUCCCAGCCUCUGCUGGGAUACUCUGAGUUACACGUAUGGCUUCAACAGAGGAUUGAGCAUCA
# B3: chr7:7679991:7679992:-_ENSG00000106399_ENST00000396682|hu_hu|hu_hu_hu_mus_False|8_8 (ssRNA)
# RNA: GGGAGUUCUACAGUCCGACGAUCUGGGAUGAAUCUUUUCCAGCUUCCCCACGAAGCACACGGGCCGGUCGAUAUACUGUGGUAACAUGCUGGCGUUGACGCGCGCUUUGGGGAGCUGCAUUAUGUCCACCAUGAUUCUGCCGCCAACAGAGGAUUGAGCAUCA
# B4: 142153747_142154939_927_CDS_ENSG00000109445_ENST00000262990|human|control|control (ssRNA)
# RNA: GGGAGUUCUACAGUCCGACGAUCAUAAGCAUCAUACCCAGAAGCUCCAUCUCCCUCUUCACCUCCAGUCUGCCUGCCAAAUUUCAGGGAGCGUGUUGACAUGCUAAGGUCCUUAGUCUCCUGAGUUUCAUGCCCACAUUUAGGCAACAGAGGAUUGAGCAUCA
# B5: chr2:232320318:232320319:-_ENSG00000115053_ENST00000322723|hu_hu|hu_hu_hu_mus_True|28_78 (ssRNA)
# RNA: GGGAGUUCUACAGUCCGACGAUCACUAUUAAAGUCUACAAAACCAAACCCUUUGGAGGACCCAGUUUCCCGAUCAGUGACUAUUCUUGCACGAACAGAGCCCUCAAAUGACUCCUUUAAGGUCUCUUCAGUGGUAUCCUCAGACAACAGAGGAUUGAGCAUCA
# B6: chr13:100518589:100518590:+_ENSG00000125246_ENST00000339105|hu_hu|FALSE|FALSE (ssRNA)
# RNA: GGGAGUUCUACAGUCCGACGAUCUUCUCGUGACUGUCUAAGCAGCCCAGCUCCAUCUCGAAAGUCAAUGUACACCAGAUCUAUGGCUUGGAGACCAAAGGCUUUCGCUAUGACAACAAUCUUUUGCCGGGCGUAGAGAAUAUCCAACAGAGGAUUGAGCAUCA
# B7: chr17:60770872:60770873:+_ENSG00000011028_ENST00000303375|hu_hu|hu_hu_hu_mus_True|1_58 (ssRNA)
# RNA: GGGAGUUCUACAGUCCGACGAUCUCUUUAAAAAAAAAAAAAAAAAGACAAACAAUAAUAGCACAUUUCGAGAAUCAUCAACUACAGUAGAGGGUCCGCUUUGAGUUUUUGUUCACAUCGUCCUGCACUGGGACACGACCAGGACAACAGAGGAUUGAGCAUCA
# B8: chr17:60770872:60770873:+_ENSG00000011028_ENST00000303375|hu_hu|hu_hu_hu_mus_True|58_58 (ssRNA)
# RNA: B7 RNA with A137G, C138G, C139G, G141C, G142U, A143G
# B9: chr17:60770872:60770873:+_ENSG00000011028_ENST00000303375|hu_hu|hu_hu_hu_mus_True|58_88 (ssRNA)
# RNA: GGGAGUUCUACAGUCCGACGAUCUCUUUAAAAAAAAAAAAAAAAAGUUUAAAAACAAUAGCACAUUUCGAGAAUCAUCAACUACAGUAGAGGGUCCGCUUUGAGUUUUUGUUCACAUCGUCCUGCACUGGGACACGGGGACUGCAACAGAGGAUUGAGCAUCA
# B10: chr22:38882006:38882007:-_ENSG00000100201_ENST00000396821|hu_hu|FALSE|FALSE (ssRNA)
# RNA: GGGAGUUCUACAGUCCGACGAUCAGGAGGAGGAGGGGGAGGAGGAGGAGGGUAUUGGUAGGCAGUCUGCCCCAUGUAACCUAUCAUAUUGGUAGCUCCCGGAGGCUGUGCAAACUGUUGUGACAUCAGUGGCUGUGGCUGCUGCAACAGAGGAUUGAGCAUCA
# B11: chr10:28872372:28872373:+_ENSG00000095787_ENST00000354911|hu_mus|FALSE|FALSE (ssRNA)
# RNA: GGGAGUUCUACAGUCCGACGAUCUGCAUCUGAAGUUUUGCUUGGAUUAUUGCUUGGAUUAGAAGAAUGUGAAUUUGAACUAUGAAGUGCACUGUGGUUGUGUGAGUUUUCUUGUGGAGAGUAACUGGUCCCACCGUCCCUUUCCAACAGAGGAUUGAGCAUCA
# B12: chr19:8913615:8913616:-_ENSMUSG00000071658_ENSMUST00000096259|mus_hu|mus_mus_mus_hu_False|18_108 (ssRNA)
# RNA: GGGAGUUCUACAGUCCGACGAUCAGGGGGGCACCAACUUCUGCCUGAAAUGGGUGCCCCACCCAGUAGGGAGUUGCAGCUGAAAGUAUCUGAUGCAGAAGCAGUGACUAUACGAAAGGUCACUAGAGGGGAGGGCCAGGCCAGCAACAGAGGAUUGAGCAUCA
# B13: 49433355_49433581_8031_CDS_ENSG00000167548_ENST00000301067|human|control|control (ssRNA)
# RNA: GGGAGUUCUACAGUCCGACGAUCGCGCUGGAUCUGCUGCCGAAUCAGCAGCUCUCGUAGUCGCUGGCGCUGCCGUUGCUUCUCCAGCUCUGUUUGGCUAAGGCCGGACAUGCCUGGGUCCUGGGUACCUGGGAGUUCAGCUGUCAACAGAGGAUUGAGCAUCA
# B14: chr15:11317090:11317091:-_ENSMUSG00000022241_ENSMUST00000022849|mus_mus|FALSE|FALSE (ssRNA)
# RNA: GGGAGUUCUACAGUCCGACGAUCUUCUGUGAGGAUGGCAAUCAUUCUUUCCACCGACCCCAGGAUGGCUCUGUGAACAAUCACUGGCCUUUUCUUAUCAUCGCCAUCGUGGCUGACGUAAGUAAGGUUAAACCUGAUGGGCAACAACAGAGGAUUGAGCAUCA
# B15: chr20:57609950:57609951:-_ENSG00000101166_ENST00000355937|hu_mus|FALSE|FALSE (ssRNA)
# RNA: GGGAGUUCUACAGUCCGACGAUCGAUCUUUUGUUUAGAUCAAAAGUCACAGCCUUACCCCACCUCAUUAAAAAAAAAGAUCUACCUAAAAUAAUUGUGUCUUUUAAAUAACAAAUAAUAUGAUGCCAGCUUGAGAGUCCUGGACAACAGAGGAUUGAGCAUCA
# B16: chr4:87735950:87735951:+_ENSG00000163629_ENST00000511467|hu_hu|FALSE|FALSE (ssRNA)
# RNA: GGGAGUUCUACAGUCCGACGAUCCUCACCAUGUCCUUGUAACAAUGUCUGCUAUCAUCAAAUGCUGCCUUUAAUCAUCCCUAAGAUCUGCAUUGUUUGGUUAGUGUUAAAAUUUUGUAAAUAAUUAUCAUAGGUUAAAGUAGCCAACAGAGGAUUGAGCAUCA
# B17: chr7:66561770:66561771:+_ENSMUSG00000025326_ENSMUST00000107537|mus_mus|motif|central (ssRNA)
# RNA: GGGAGUUCUACAGUCCGACGAUCUUAGCAUUACAGUAAAUAAGAGCUCUGUCUCAACUACUACAAGAAAGAAAAUAAUCCGGAGACAUCCUUUUCCCCUUCCAAUGAUUUGAAAGCUACCAUUAUCCCCUGCCAAUUAAAAUCCAACAGAGGAUUGAGCAUCA
# B18: 133533018_133533138_1595_3pUTR_ENSG00000113575_ENST00000481195|human|control|control (ssRNA)
# RNA: GGGAGUUCUACAGUCCGACGAUCUAGAAGGGAGGCCUUGGUAAUUAUUUUUAAAAAUGUUCAUUAAGCUCCAAUGAUUGUUUGCUGCUAUCCUUAUCUACAGUCAUGCUGAGUAAAGCUAUAGCUAAAUGGAAGUUAAAUUGUCAACAGAGGAUUGAGCAUCA
# B19: chr19:60011576:60011577:-_ENSMUSG00000040022_ENSMUST00000171986|mus_hu|FALSE|FALSE (ssRNA)
# RNA: GGGAGUUCUACAGUCCGACGAUCUUUUGCUGUAAAUGGAUUGGUUGACUCAUAAUCAAAAUAGUCCUGGCGAUUUUCACUAAAUGCAUUAGGUGAUUUCAAGUCACAAGGGCUAUCAGAUCCCCCAUUGUUAAGUUUAUCAGACAACAGAGGAUUGAGCAUCA
# B20: chr4:87735950:87735951:+_ENSG00000163629_ENST00000511467|hu_hu|motif|central (ssRNA)
# RNA: B16 RNA with U81G, A82G
# B21: chr7:106631192:106631193:-_ENSMUSG00000030744_ENSMUST00000032998|mus_mus|motif|central (ssRNA)
# RNA: GGGAGUUCUACAGUCCGACGAUCCUUCAGCCAGCUCCCGAGUGAGAAAUUCAUUCAGCUCAGCUUUGAAGAUGCCAUCAGCGGCAAACUUCCUCUUCUUGGAAAUCUGCACCGCCAUCUUGCAGCCGCGCGCCGCUGAAAGGACAACAGAGGAUUGAGCAUCA
# B22: chr7:72463354:72463355:-_ENSMUSG00000030516_ENSMUST00000102592|mus_hu|FALSE|FALSE (ssRNA)
# RNA: GGGAGUUCUACAGUCCGACGAUCUAACUUCCUGGCACUUUUCCGAGAUUCUGGACAUAACCUCAUUCUCAUUGUUUUUACUCCUUGCUUAGAAUCAGGGUUAAGAAAUACAACAAUUGGAUACCACUGGGCAUAGUUAAGACGCAACAGAGGAUUGAGCAUCA
# Target: T1, UNK ZnF1-3
# Assay: nsRBNS (natural sequence RNA bind-n-seq); RBNS binding buffer (assumed for nsRBNS): 25 mM Tris pH 7.5, 150 mM KCl, 3 mM MgCl2, 0.01% Triton X-100, 500 ug/ml BSA, 20 U/ml SUPERase-In, 4 C; UNK is unkempt and MSI1 is Musashi-1; names of the RNAs are library labels; protein concentration not given here; high values mean tight binding
row,Binder,binding signal [enrichment R]
1,B1,2.09
2,B2,0.77
3,B3,0.487
4,B4,1.39
5,B5,0.596
6,B6,0.61
7,B7,3.08
8,B8,4.08
9,B9,4.59
10,B10,1.56
11,B11,1.04
12,B12,0.986
13,B13,0.484
14,B14,1.43
15,B15,2.8
16,B16,3.93
17,B17,1.63
18,B18,1.37
19,B19,0.505
20,B20,5.3
21,B21,0.767
22,B22,1.13
